# Data as given in PubChem BioAssay.
# Activity calls are given as the source filed them. Unless noted, how the calls were made is not given here.
# Experiments:
# [1] = compound effects on lung adenocarcinoma cell viability – A549, calcein-AM fluorescence, 48 h, basal, profiling panel (AID 1162); conditions: higher = more signal; further: test concentration not given here
# [2] = compound effects on differentiated 3T3-L1 adipocyte viability – cell-based, 3T3-L1 adipocytes, calcein-AM fluorescence, 48 h, basal, profiling panel (AID 1163); conditions: 3T3-L1 adipocytes viability, higher = more signal; further: test concentration not given here
# [3] = compound effects on hepatocellular carcinoma cell viability – HepG2, calcein-AM fluorescence, 48 h, basal, profiling panel (AID 1164); conditions: higher = more signal; further: test concentration not given here
# [4] = compound effects on multiple myeloma cell viability – MM1S, calcein-AM fluorescence, 48 h, basal, profiling panel (AID 1165); conditions: higher = more signal; further: test concentration not given here
# [5] = calcein-AM signal in unstimulated myeloma cells – cell-based, calcein-AM fluorescence, 48 h, PK04 Diversity Set, profiling panel (AID 1166); conditions: RPMI8226 myeloma viability, higher = more signal;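 further: cells grown under basal conditions without added stimulus; test concentration not given here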
# [6] = JC-1 mitochondrial signal, unstimulated HepG2 cells – cell-based, JC-1 fluorescence, 24 h, 100 nL compound, profiling panel (AID 1167); conditions: HepG2 mitochondrial potential, higher = more signal; further: test concentration not given here
# [7] = JC-1 mitochondrial signal, unstimulated adipocytes – cell-based, JC-1 fluorescence, 3T3-L1 adipocytes, 24 h, 100 nL compound, profiling panel (AID 1168); conditions: JC-1 mitochondrial fluorescence, higher = more signal, called active from +8 up or from −8 down; further: test concentration not given here
# [8] = JC-1 mitochondrial signal, unstimulated myeloma cells – cell-based, JC-1 fluorescence, RPMI8226, 24 h, 100 nL compound, profiling panel (AID 1169); conditions: JC-1 mitochondrial potential fluorescence, higher = more signal; further: test concentration not given here
# [9] = JC-1 mitochondrial signal, unstimulated MM1S myeloma – cell-based, JC-1 fluorescence, 24 h, 100 nL compound, profiling panel (AID 1170); conditions: MM1S mitochondrial potential, higher = more signal; further: test concentration not given here
# [10] = resazurin metabolic signal in A549 cells – cell-based, resazurin fluorescence, 24 h, PK04 Diversity Set, profiling panel (AID 1171); conditions: A549 viability, higher = more signal, called active from +8 up or from −8 down; further: test concentration not given here
# [11] = resazurin metabolic signal in HepG2 cells – cell-based, resazurin fluorescence, 24 h, PK04 Diversity Set, profiling panel (AID 1172); conditions: HepG2 viability, higher = more signal; further: test concentration not given here
# [12] = budding yeast growth changes without added modifier – OD600, strain BY4716, 24 h, basal condition, primary screen (AID 1173); conditions: S. cerevisiae BY4716 growth, OD600, 24 h; higher = more signal, called active from +8 up or from −8 down
# [13] = viability profiling in MM1S myeloma cells – cell-based, resazurin fluorescence, basal, 24 h, PK04 Diversity Set, profiling panel (AID 1174); conditions: higher = more signal, called active from +8 up or from −8 down; further: test concentration not given here
# [14] = molecular target: Dihydroorotate dehydrogenase (quinone), mitochondrial (Plasmodium falciparum (isolate 3D7)) (UniProt Q08210); assay: inhibition of P. falciparum DHODH – biochemical, C-terminal His tag, absorbance 600 nm, primary screen (AID 1175); conditions: PfDHODH enzyme, DCIP absorbance 600 nm; higher = more signal, called active from +8 up or from −8 down;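 further: recombinant parasite enzyme with a five histidine tag at its C terminus; test concentration not given here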
# [15] = inhibition of PAO1 biofilm formation – strain PAO1, LB-PBS medium, absorbance 600 nm, primary screen (AID 1176); further: test concentration not given here; conditions: P. aeruginosa PAO1 growth/biofilm, A600, 12 h; higher = more signal
# [16] = growth modulation of vineyard yeast isolate – strain RM11-1a, OD600, basal, 24 h, primary screen (AID 1177);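 further: cultures grown under basal conditions with no added stressor; test concentration not given here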; conditions: S. cerevisiae RM11-1a growth, OD600, 24 h; higher = more signal, called active from +8 up or from −8 down
# [17] = growth of efflux-deficient E. coli DRC39 – strain DRC39, OD650, 24 h, E. coli filamentation inducers, primary screen (AID 1178);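 further: growth measured as culture turbidity by optical density at 650 nm; test concentration not given here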; conditions: E. coli DRC39 acrAB, higher = more signal, called active from +8 up or from −8 down
# [18] = growth of efflux-deficient E. coli DRC39 – strain DRC39, OD650, 48 h, E. coli filamentation inducers, primary screen (AID 1179);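 further: screen aims at cell division blockers that make cells filament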; conditions: E. coli DRC39 delta-acrAB growth, higher = more signal, called active from +8 up or from −8 down
# [19] = viability profiling in RPMI8226 myeloma cells – cell-based, resazurin fluorescence, basal, 24 h, PK04 Diversity Set, profiling panel (AID 1180); conditions: higher = more signal;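 further: RPMI8826 multiple myeloma cell line at 5000 cells per well; test concentration not given here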
# [20] = molecular target: E3 ubiquitin-protein ligase XIAP (Homo sapiens) (UniProt P98170); assay: small molecules binding XIAP protein – biophysical, small-molecule microarray, fluorescence 635 nm, primary screen (AID 1181); conditions: higher = more signal;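 further: score merges 667 nm emission and signal to noise over triplicate slides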
# E3 ubiquitin-protein ligase XIAP (Homo sapiens), sequence (P98170 whole entry, looked up): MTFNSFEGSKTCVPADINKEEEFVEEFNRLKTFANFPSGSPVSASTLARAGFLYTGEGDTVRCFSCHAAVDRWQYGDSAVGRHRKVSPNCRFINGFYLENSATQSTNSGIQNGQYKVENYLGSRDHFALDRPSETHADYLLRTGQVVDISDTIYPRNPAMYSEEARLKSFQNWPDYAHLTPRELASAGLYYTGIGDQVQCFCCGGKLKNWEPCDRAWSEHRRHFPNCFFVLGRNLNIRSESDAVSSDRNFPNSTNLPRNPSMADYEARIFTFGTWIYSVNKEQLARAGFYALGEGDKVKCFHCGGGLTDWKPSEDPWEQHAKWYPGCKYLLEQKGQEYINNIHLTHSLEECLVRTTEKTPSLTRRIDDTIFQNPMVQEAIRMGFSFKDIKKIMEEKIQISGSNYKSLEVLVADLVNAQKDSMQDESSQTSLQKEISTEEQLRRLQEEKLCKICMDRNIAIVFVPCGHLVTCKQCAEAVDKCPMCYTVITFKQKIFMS
# Dihydroorotate dehydrogenase (quinone), mitochondrial (Plasmodium falciparum (isolate 3D7)), sequence (Q08210 whole entry, looked up): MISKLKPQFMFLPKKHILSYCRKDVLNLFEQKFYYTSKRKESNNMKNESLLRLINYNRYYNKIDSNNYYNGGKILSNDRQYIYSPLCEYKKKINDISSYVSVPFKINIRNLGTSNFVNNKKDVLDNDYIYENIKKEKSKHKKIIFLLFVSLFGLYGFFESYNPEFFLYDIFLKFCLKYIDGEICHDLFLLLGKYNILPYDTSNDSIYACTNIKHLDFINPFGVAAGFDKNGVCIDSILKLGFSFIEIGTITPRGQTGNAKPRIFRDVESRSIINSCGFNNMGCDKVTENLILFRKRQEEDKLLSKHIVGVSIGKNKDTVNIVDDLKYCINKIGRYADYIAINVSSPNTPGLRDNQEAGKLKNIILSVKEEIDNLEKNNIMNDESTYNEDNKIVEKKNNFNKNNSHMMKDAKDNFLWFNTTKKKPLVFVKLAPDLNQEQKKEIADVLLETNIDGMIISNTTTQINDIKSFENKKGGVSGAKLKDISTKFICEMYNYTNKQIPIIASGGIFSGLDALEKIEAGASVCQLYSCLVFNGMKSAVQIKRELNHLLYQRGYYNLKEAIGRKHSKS
Compound,z-score [1],z-score [2],z-score [3],z-score [4],z-score [5],z-score [6],z-score [7],z-score [8],z-score [9],z-score [10],z-score [11],z-score [12],z-score [13],composite z-score [14],z-score [15],z-score [16],z-score [17],z-score [18],z-score [19],composite z-score [20]
CS(=O)(=O)CCOC(=O)C1=CC(CCCO)=CC(C2CC2)N(Cc2sc3ccccc3c2Cl)C=C1C(=O)OCCS(C)(=O)=O (stereo not given),-0.768,0.968,-0.344,-3.24,-3.05,1.67,0.182 (inactive),-0.843,-1.27,0.459 (inactive),-0.0631,-6.21 (inactive),-0.548 (inactive),-0.559 (inactive),0.0478 (inactive),0.155 (inactive),0.564 (inactive),0.156 (inactive),-0.541,0.431
COc1c(C)cc(-c2nc(-c3ccccc3)c3c(c2C)CO[Si]3(C(C)C)C(C)C)cc1C,-0.926,-1.12,-0.518,-0.532,-0.931,-0.175,-1.19 (inactive),0.379,-0.294,1.44 (inactive),1.16,0.709 (inactive),0.032 (inactive),0.08 (inactive),0.845 (inactive),-0.0161 (inactive),0.187 (inactive),0.135 (inactive),0.199,0.53
NCCCCCCNC(=O)[C@@H]1C[C@@H]2C(=O)NCC(=O)N2[C@@H]1c1cccc(OCCO)c1,0.51,0.22,1.06,0.604,-0.431,1.14,0.885 (inactive),0.533,0.307,0.678 (inactive),-0.903,-0.277 (inactive),0.717 (inactive),-0.775 (inactive),-0.0617 (inactive),-0.121 (inactive),0.295 (inactive),0.976 (inactive),0.438,-0.213
COC(=O)Cn1c(C(=O)N(C)C)cc2c1C[C@H]1CN(C(=O)c3ccccc3)[C@@](Cc3ccccc3)(C(=O)OC)[C@@H]21,-0.314,0.275,-0.479,0.0914,-0.512,-1.11,-0.327 (inactive),-0.146,-1.11,0.374 (inactive),0.971,0.282 (inactive),0.52 (inactive),-0.777 (inactive),-0.747 (inactive),-0.161 (inactive),0.304 (inactive),-1.15 (inactive),1.09,0.343
COc1cc2c(cc1O)C(C)N(Cc1sc3ccccc3c1Cl)CC2 (stereo not given),0.0824,-0.0046,-0.0238,0.141,0.624,-1.08,-0.632 (inactive),0.838,-0.995,-0.205 (inactive),0.311,-0.961 (inactive),0.0446 (inactive),-2.64 (inactive),0.668 (inactive),-0.123 (inactive),1.14 (inactive),0.717 (inactive),-0.0875,-0.148
COc1ccc([Si](C)(C)[C@H]2[C@H](CC(=O)N3CCC[C@H]3CO)O[C@@]3(C(=O)N(C)c4c(Br)cc(C)cc43)[C@@H]2C)cc1,0.709,-0.333,-0.232,0.0328,-0.63,0.604,0.123 (inactive),-0.126,-0.468,0.809 (inactive),0.728,-0.966 (inactive),0.968 (inactive),-1.3 (inactive),0.92 (inactive),0.301 (inactive),0.541 (inactive),0.24 (inactive),0.235,1.43
CC(C)(C)OC(=O)CC[C@]1(C(=O)N2CCOCC2)COC(c2ccc(OCCCO)cc2)=N1,0.204,-0.492,1.26,0.571,-0.785,2.31,-0.305 (inactive),-0.44,-0.143,0.216 (inactive),0.329,-0.444 (inactive),0.475 (inactive),-0.0274 (inactive),0.149 (inactive),0.568 (inactive),1.21 (inactive),1.37 (inactive),0.227,0.0996
Cc1ccc(S[C@]2(C(=O)NC(C)C)CC(=O)N(Cc3ccccc3)[C@@H]2c2ccc(CO)cc2I)cc1,0.15,0.547,1,-2.02,-1.69,0.744,0.98 (inactive),-0.25,-1.23,-1.13 (inactive),-0.885,-2.23 (inactive),-3.48 (inactive),-0.489 (inactive),0.003 (inactive),-0.101 (inactive),-0.0759 (inactive),0.494 (inactive),-2.8,0.301
